# Assay outcomes from PubChem.
# GALR2 ag: agonists of human galanin receptor 2 (GALR2); O43603; GALR2-expressing cells, agonist activation read-out; activation, % (concentration not given with the values); hit rate 0.48% among 140,000; in the data active means activation above about 5%, passing the limit was not always enough;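 further: 0% = vehicle buffer wells and 100% = reference agonist at full effect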
# Target sequence (O43603 whole entry, looked up): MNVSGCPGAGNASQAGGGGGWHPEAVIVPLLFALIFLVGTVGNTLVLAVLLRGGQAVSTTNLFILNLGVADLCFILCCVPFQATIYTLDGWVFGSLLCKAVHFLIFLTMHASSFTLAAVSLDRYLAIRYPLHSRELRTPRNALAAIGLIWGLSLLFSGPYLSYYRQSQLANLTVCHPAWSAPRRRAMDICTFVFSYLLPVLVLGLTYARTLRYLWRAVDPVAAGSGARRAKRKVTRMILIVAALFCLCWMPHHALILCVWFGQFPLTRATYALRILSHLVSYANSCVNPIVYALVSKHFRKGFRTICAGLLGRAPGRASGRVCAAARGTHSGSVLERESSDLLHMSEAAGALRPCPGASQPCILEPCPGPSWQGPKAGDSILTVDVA
# GALR2 antag: blocks the human galanin receptor 2. O43603. inhibition, % at 4 µM. hit rate 0.39% among 140,000. GALR2-expressing cells, antagonist mode;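 further: cells stimulated with galanin 1-16 at roughly its EC80; 0% = agonist challenge control and 100% = basal control without agonist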
# S1P2 ag: activates the human S1P2 receptor; hit rate 0.46% among 97,000; O95136; S1P2-expressing cell line, agonist reporter read-out; AID 729; activation, % at 4.5 µM; in the data active means activation above about 16%;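 further: 0% = vehicle low control and 100% = maximal reference agonist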
# S1P2 antag: S1P2 (human) receptor antagonism. inhibition, % at 5 µM. hit rate 0.21% among 97,000. cell-based S1P2 antagonist assay, inhibition at 5 uM. O95136; in the data active means inhibition above about 45%;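 further: CRE beta-lactamase reporter cells expressing human S1P2 stimulated with S1P; 0% = agonist at EC80 alone and 100% = agonist plus reference antagonist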
# GALR2 blk conf: confirmation of human galanin receptor 2 (GALR2) antagonists. hit rate 60% among 480. GALR2-expressing cells, antagonist mode, inhibition. shares compounds with GALR2 antag. inhibition, % at 4 µM;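 further: cells stimulated with galanin at about its EC80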
# BLA inhib ctr: inhibits beta-lactamase reporter in GALR2 antagonist counterscreen | inhibition, % at 4.2 µM | hit rate 36% among 480 | shares compounds with GALR2 antag | CHO NFAT-BLA reporter, beta-lactamase FRET, thapsigargin-stimulated;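 active means inhibition above the mean inhibition across tested compounds plus 3 SD, cut at about 27% in these data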;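 further: 0% = 500 nM thapsigargin stimulated wells and 100% = unstimulated BSA only wells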
# Numbers without * were called inactive; x = no result given. The list is not random: actives were taken first. Their share in the collection is about 1.2%. Unless noted, no stated cut-off is given here; in the data, active means inhibition above about 27%; inactive means the rest.
SMILES,GALR2 ag,GALR2 antag,S1P2 ag,S1P2 antag,GALR2 blk conf,BLA inhib ctr
Cc1cc(C(F)(F)F)nn1Cc1n[nH]c(=S)n1-c1ccc(F)cc1,-1,63*,x,x,4,5
O=S(=O)(c1ccc(Cl)cc1)N1CCN(C(=S)Nc2ccc(F)c(Cl)c2)CC1,-2,12,x,x,x,x
Cc1ccc2nsnc2c1NC(=O)c1ccc2c(c1)OCCO2,-4,38*,-3,-9,5,4
Cc1cc(C(=O)OCC(=O)Nc2ccccc2[N+](=O)[O-])c2ccccc2n1,-1,40*,x,x,11,9
CC1=NN(C(=O)Cn2nc([N+](=O)[O-])cc2C)C(O)(C(F)(F)F)C1 (stereo unspecified),0,4,x,x,x,x
